Consider 28 molecules from PubChem BioAssay (NCATS).

Unmarked numbers belong to inactive results. Records with an inconclusive call do not appear. The source made the active and inactive calls. Calls follow the shape of the dose curve; as a rule, active = well fitted curve in the direction sought with a large enough effect; inconclusive = small, poorly fitted or top-dose-only effect, or another doubt; inactive = no such curve, though single readings can be large; an effect the other way counts as inactive or inconclusive.

Sequence of Muscarinic acetylcholine receptor M1 (Rattus norvegicus) (P08482 whole entry, looked up): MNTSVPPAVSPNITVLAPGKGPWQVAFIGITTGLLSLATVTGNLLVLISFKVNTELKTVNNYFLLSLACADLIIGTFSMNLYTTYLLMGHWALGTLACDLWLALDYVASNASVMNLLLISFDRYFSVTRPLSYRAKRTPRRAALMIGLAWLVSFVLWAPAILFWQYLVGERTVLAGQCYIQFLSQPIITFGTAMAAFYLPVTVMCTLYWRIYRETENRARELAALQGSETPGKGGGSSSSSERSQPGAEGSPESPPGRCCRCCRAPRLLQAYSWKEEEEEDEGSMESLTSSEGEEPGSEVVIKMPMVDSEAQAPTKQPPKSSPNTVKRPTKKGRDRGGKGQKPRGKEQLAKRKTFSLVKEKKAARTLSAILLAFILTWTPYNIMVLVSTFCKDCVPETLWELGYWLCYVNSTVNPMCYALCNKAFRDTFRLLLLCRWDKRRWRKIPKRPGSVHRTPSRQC

System in one test: not listed separately
Briefly: qHTS Assay for Identification of Small Molecule Agonists for Thrombopoietin (TPO) Signaling Pathway (AID 917). Also: potency is read from the fitted curve at half-maximal effect. As to activity, positive = activation: % is scaled to controls: 0 for no effect and ±100 for the full control effect. To be noted: TPO signaling pathway reporter cells, agonist qHTS, stimulated with TPO at its EC50; series mostly up to 38.5 µM; activity, positive = activation: at the top concentration. In short, it runs like this: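 Ba/F3 (mouse) + hTPO receptor + GpIIb-promoter luciferase; IL-3 withdrawn overnight; compound + 26 pM TPO (EC50), 24 hrs, 37 C, 5% CO2; Steadylite luminescence, 10 min RT.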
A general note: qHTS replaces the single test concentration by a dilution series.
Consider `CN1C(C(=O)Nc2ccccn2)=C(O)c2ccccc2S1(=O)=O`, for which the “activity, positive = activation” value was -11.5%.

Turning to `Cn1cnc2c1c(=O)[nH]c(=O)n2C`, the “activity, positive = activation” value is -10.8%.

On to `NCCS(=O)(=O)O`, for which the “activity, positive = activation” value was 0.976%.

As to `Nc1ccn([C@H]2CC[C@@H](CO)O2)c(=O)n1`, the “activity, positive = activation” value is -18.8%.

Regarding `O=c1c(-c2ccc(O)cc2)coc2cc(O)cc(O)c12`, the Potency is 1.58 µM (active).

For the molecule `O=C(C1CCCCC1)N1CC(=O)N2CCc3ccccc3C2C1` (configuration not stated), the “activity, positive = activation” value was -22.5%.

As to `Clc1ccc(C(c2ccccc2Cl)C(Cl)Cl)cc1` (configuration not stated), the “activity, positive = activation” value is -8.62%.

Regarding `CC(C)C(=O)Nc1ccc([N+](=O)[O-])c(C(F)(F)F)c1`, the “activity, positive = activation” value was -27.6%.

Consider `COc1ccc2[nH]cc(CCNC(C)=O)c2c1`, for which the “activity, positive = activation” value is -23.4%.

In the case of `O=C(c1ccc(F)cc1)C1CCN(CCn2c(=O)[nH]c3ccccc3c2=O)CC1`, the “activity, positive = activation” value was -4%.

Regarding `CS(=O)(=O)Nc1ccc([N+](=O)[O-])cc1Oc1ccccc1`, the “activity, positive = activation” value is -27.2%.

On to `NCCCCCC(=O)O`, for which the “activity, positive = activation” value is -12.3%.

On to `Cc1cc(C(C)(C)C)cc(C)c1CC1=NCCN1`, for which the “activity, positive = activation” value is -7.5%.

Regarding `Cn1c(=O)c2[nH]cnc2n(C)c1=O`, the “activity, positive = activation” value was -10.6%.

As for `Cc1ccccc1N1C(=O)c2cc(S(N)(=O)=O)c(Cl)cc2NC1C` (configuration not stated), the “activity, positive = activation” value was -15%.

`Nc1c2c(nc3ccccc13)CCCC2`: the “activity, positive = activation” value is -19.9%.

`NC12CC3CC(CC(C3)C1)C2`: the “activity, positive = activation” value is -4.68%.

As for `CC(C)Cc1ccc(C(C)C(=O)O)cc1` (configuration not stated), the “activity, positive = activation” value is 17.3%.

As for `Cn1c(=O)c2c(ncn2C)n(C)c1=O`, the “activity, positive = activation” value was -11.9%.

On to `CN(C)c1nc(N(C)C)nc(N(C)C)n1`, for which the “activity, positive = activation” value is -8.85%.

Consider `NCCc1cnc[nH]1`, for which the “activity, positive = activation” value was -29.2%.

Take `CN1CCC(=C2c3ccccc3CC(=O)c3sccc32)CC1`: the “activity, positive = activation” value was -0.557%.

Take `NS(=O)(=O)c1cc2c(cc1Cl)NCNS2(=O)=O`: the “activity, positive = activation” value was -22.8%.

Regarding `Cc1cn([C@H]2C=C[C@@H](CO)O2)c(=O)[nH]c1=O`, the “activity, positive = activation” value is -8.03%.

For `O=c1c(O)c(-c2ccc(O)c(O)c2)oc2cc(O)cc(O)c12`, the “activity, positive = activation” value is -20.2%.

Take `N[C@@H](Cc1c[nH]c2ccc(O)cc12)C(=O)O`: the “activity, positive = activation” value is -5.95%.

For the molecule `CCc1cccc2c3c([nH]c12)C(CC)(CC(=O)O)OCC3` (configuration not stated), the “activity, positive = activation” value was -0.664%.

Regarding `CCC1(c2ccccc2)C(=O)NCNC1=O`, the “activity, positive = activation” value is 8.02%.

System in the next test: not listed separately
Description: Cell Viability - LYMP2-001 (AID 921).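 Also: cells exposed to compound for 24 h at 37 °C; 0% = DMSO only and full inhibition = tetraoctylammonium bromide control wells; nearly all actives have a fitted effect of over 70% in size.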 Particulars: LYMP2-001 lymphoblastoid cell viability; series mostly up to 92.2 µM; activity change, negative = cytotoxic: at the top concentration. An outline of the steps: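 CellTiter-Glo luminescence (intracellular ATP) after 24 hr compound exposure at 37 C, 2500 lymphoblastoid cells/well in complete medium. AC50 fitted with standard Hill equation; tetraoctylammonium bromide positive control.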
In the case of `NCCS(=O)(=O)O`, the “activity change, negative = cytotoxic” value was 1.72%.

Take `Nc1ccn([C@H]2CC[C@@H](CO)O2)c(=O)n1`: the “activity change, negative = cytotoxic” value is -5.85%.

Consider `O=c1c(-c2ccc(O)cc2)coc2cc(O)cc(O)c12`, for which the “activity change, negative = cytotoxic” value was 2.35%.

With `Clc1ccc(C(c2ccccc2Cl)C(Cl)Cl)cc1` (configuration not stated), the “activity change, negative = cytotoxic” value was -4.08%.

Turning to `CC(C)C(=O)Nc1ccc([N+](=O)[O-])c(C(F)(F)F)c1`, the “activity change, negative = cytotoxic” value was -17.6%.

Regarding `COc1ccc2[nH]cc(CCNC(C)=O)c2c1`, the “activity change, negative = cytotoxic” value was 23.4%.

For the molecule `Cn1c(=O)c2[nH]cnc2n(C)c1=O`, the “activity change, negative = cytotoxic” value is -14.7%.

As to `Nc1c2c(nc3ccccc13)CCCC2`, the “activity change, negative = cytotoxic” value was -21.3%.

Turning to `Cn1c(=O)c2c(ncn2C)n(C)c1=O`, the “activity change, negative = cytotoxic” value is -14.1%.

`NS(=O)(=O)c1cc2c(cc1Cl)NCNS2(=O)=O`: the “activity change, negative = cytotoxic” value is -15.8%.

In the case of `Cc1cn([C@H]2C=C[C@@H](CO)O2)c(=O)[nH]c1=O`, the molecule was called inactive.

`N[C@@H](Cc1c[nH]c2ccc(O)cc12)C(=O)O`: the “activity change, negative = cytotoxic” value is -34%.

In the case of `CCC1(c2ccccc2)C(=O)NCNC1=O`, the “activity change, negative = cytotoxic” value is -9.8%.

System in the next test: not listed separately
Description: Confirmation and Secondary Assay for Modulators of Hemoglobin Beta Chain Splicing at IVS2 705 locus (AID 930).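 Also: HeLa cells stably expressing the EGFP-705 splicing reporter; % of control where 0% means no effect.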 To be noted: HeLa EGFP-705 splicing reporter, GFP fluorescence, 48 h; series mostly up to 46.1 µM; activation: at the top concentration. In short, it runs like this: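 Restored EGFP fluorescence after 2-day compound exposure reports splicing correction in IVS2-705 EGFP reporter HeLa cells; positive control was 500 nM splice-blocking PNA oligo. Signal measured as well total peak GFP intensity (488 nm excitation).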
Turning to `CN1C(C(=O)Nc2ccccn2)=C(O)c2ccccc2S1(=O)=O`, the “activation” value is -1.27%.

As for `Cn1cnc2c1c(=O)[nH]c(=O)n2C`, the “activation” value was -0.541%.

`Nc1ccn([C@H]2CC[C@@H](CO)O2)c(=O)n1`: the “activation” value is 1.24%.

Turning to `O=c1c(-c2ccc(O)cc2)coc2cc(O)cc(O)c12`, the “activation” value is 0.62%.

As to `O=C(C1CCCCC1)N1CC(=O)N2CCc3ccccc3C2C1` (configuration not stated), the “activation” value is 0.504%.

Turning to `Clc1ccc(C(c2ccccc2Cl)C(Cl)Cl)cc1` (configuration not stated), the “activation” value was -1.38%.

With `CC(C)C(=O)Nc1ccc([N+](=O)[O-])c(C(F)(F)F)c1`, the “activation” value was -1.18%.

Consider `COc1ccc2[nH]cc(CCNC(C)=O)c2c1`, for which the “activation” value is 4.36%.

Take `O=C(c1ccc(F)cc1)C1CCN(CCn2c(=O)[nH]c3ccccc3c2=O)CC1`: the “activation” value was -0.672% [at 38.3 µM].

For `CS(=O)(=O)Nc1ccc([N+](=O)[O-])cc1Oc1ccccc1`, the “activation” value was 2.41%.

Turning to `NCCCCCC(=O)O`, the “activation” value was 2.61%.

As for `Cc1cc(C(C)(C)C)cc(C)c1CC1=NCCN1`, the “activation” value was -0.0074%.

As to `Cn1c(=O)c2[nH]cnc2n(C)c1=O`, the “activation” value is 4.11%.

Turning to `Cc1ccccc1N1C(=O)c2cc(S(N)(=O)=O)c(Cl)cc2NC1C` (configuration not stated), the “activation” value is 1.49%.

`Nc1c2c(nc3ccccc13)CCCC2`: the “activation” value is 0.673% [at 38.3 µM].

As for `NC12CC3CC(CC(C3)C1)C2`, the “activation” value was 0.708%.

Turning to `CC(C)Cc1ccc(C(C)C(=O)O)cc1` (configuration not stated), the “activation” value is 0.462%.

Take `Cn1c(=O)c2c(ncn2C)n(C)c1=O`: the “activation” value is 0.283%.

For `CN(C)c1nc(N(C)C)nc(N(C)C)n1`, the “activation” value was 1.82%.

`NCCc1cnc[nH]1`: the “activation” value was 2.07%.

On to `CN1CCC(=C2c3ccccc3CC(=O)c3sccc32)CC1`, for which the “activation” value is -0.212%.

Consider `NS(=O)(=O)c1cc2c(cc1Cl)NCNS2(=O)=O`, for which the “activation” value was -0.799%.

Consider `O=c1c(O)c(-c2ccc(O)c(O)c2)oc2cc(O)cc(O)c12`, for which the “activation” value was 60.5% [at 38.3 µM].

Consider `CCc1cccc2c3c([nH]c12)C(CC)(CC(=O)O)OCC3` (configuration not stated), for which the “activation” value was 0.816%.

Turning to `CCC1(c2ccccc2)C(=O)NCNC1=O`, the “activation” value is -0.74%.

A further test addresses Muscarinic acetylcholine receptor M1 (Rattus norvegicus) (UniProt P08482). Description: qHTS Assay for Antagonists of Acetylcholine Muscarinic M1 Receptor: Kinetic Measurement of Intracellular Calcium Response (AID 943).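 Also: Fluo-4 calcium signal as peak divided by basal fluorescence over 4 min; nearly all actives have a fitted effect of over 75% in size.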 Particulars: M1-expressing cells, kinetic intracellular calcium fluorescence; series mostly up to 35.3 µM; activity change, negative = inhibition: at the top concentration. In short, it runs like this:
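Read-out: peak over basal Fluo-4 fluorescence, kinetic at 1 Hz for 4 min after EC80 carbachol (100 nM final). Rat M1-CHO cells, dye loaded 1 h at 37C, compound added 10 min before agonist.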
Turning to `NCCS(=O)(=O)O`, the “activity change, negative = inhibition” value is -29.8%.

For the molecule `Nc1ccn([C@H]2CC[C@@H](CO)O2)c(=O)n1`, the “activity change, negative = inhibition” value is -12.6%.

Take `NCCc1cnc[nH]1`: the “activity change, negative = inhibition” value is -34.5%.

Another test has the same target. Briefly: qHTS Assay for Antagonists of Acetylcholine Muscarinic M1 Receptor: Measurement of IP-One Response (AID 944). Also: nearly all actives have a fitted effect of over 75% in size. To be noted: CHO-M1 cells, IP-One HTRF, antagonist mode; series mostly up to 46.1 µM; activity change, negative = inhibition: at the top concentration. An outline of the steps:
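Read-out: HTRF competition between d2-IP1 and Eu-cryptate anti-IP1 antibody, emission 620 and 665 nm. Stimulus was carbachol, EC80 (200 nM), for 30 min in M1-CHO cells (rat receptor), after 10 min compound pre-treatment.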
Consider `Cn1cnc2c1c(=O)[nH]c(=O)n2C`, for which the “activity change, negative = inhibition” value was -22.7%.

On to `NCCS(=O)(=O)O`, for which the “activity change, negative = inhibition” value was 1.63%.

For `Nc1ccn([C@H]2CC[C@@H](CO)O2)c(=O)n1`, the “activity change, negative = inhibition” value was -38.1%.

Turning to `COc1ccc2[nH]cc(CCNC(C)=O)c2c1`, the “activity change, negative = inhibition” value was -33.8%.

On to `O=C(c1ccc(F)cc1)C1CCN(CCn2c(=O)[nH]c3ccccc3c2=O)CC1`, for which the “activity change, negative = inhibition” value was -18.1%.

Consider `Cn1c(=O)c2c(ncn2C)n(C)c1=O`, for which the “activity change, negative = inhibition” value was -15.2%.

Consider `NCCc1cnc[nH]1`, for which the “activity change, negative = inhibition” value is -23.8%.

For the molecule `N[C@@H](Cc1c[nH]c2ccc(O)cc12)C(=O)O`, the “activity change, negative = inhibition” value is -25%.
